# High-throughput results as filed in PubChem.
# Most compounds without a hit are left out; they make up all but 4.2% or so of the library.
# hcDAF12 agonist – H. contortus DAF-12 nuclear receptor activators, primary screen, cell-based, luminescence, HEK293, lit1-tk-luc reporter | HEK293 hcDAF-12 lit1-tk-luc reporter; 0% DMSO, 100% Δ7-dafachronic acid | 370,000 tested, 1.4% active | activation, % at 6.8 µM | AID 652067, 2013;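 active = activation above the mean of all tested compounds plus 3 SD, cut at about 5.5% in these data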;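 note: 100% = response to 3 µM Δ7-dafachronic acid high control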
# SMARCA2 activ – SMARCA2 (BRM) function activators, primary screen, cell-based, luminescence, high throughput; MG213 cells, MMTV-luciferase reporter, dexamethasone, overnight; activation, % at 9.1 µM; 370,000 tested, 1% active; in the data active = activation above about 7.8%;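 note: 0% = vehicle wells and 100% = reference activator wells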
# ssDAF-12 act – S. stercoralis DAF-12 nuclear receptor activators, primary screen, cell-based, luminescence, HEK293, GRIP1 co-expression, lit1-tk-luc. HEK293 ssDAF-12/GRIP1 lit1-tk-luc reporter; % of 3 µM dafachronic acid response. AID 652126, 2013. activation, % at 6.8 µM. 370,000 tested, 1% active;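 active = activation above the mean over all tested compounds plus 3 SD, cut at about 0.9% in these data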;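 note: 0% = DMSO-only wells and 100% = 3 µM delta7-dafachronic acid wells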
# DAX1 inh – DAX1 (NR0B1) inhibitors on StAR promoter, primary screen, cell-based, luminescence, SF-1 (NR5A1), full-length DAX-1. inhibition, % at 6.8 µM. AID 652010, 2013. 370,000 tested, 1.1% active. HEK293T StAR-luciferase reporter, SF-1/DAX-1 repression relief;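 active = inhibition above the mean over all tested compounds plus 3 SD, cut at about 3.6% in these data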;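 note: 0% = DAX-1 cells with DMSO and 100% = cells lacking DAX-1 with DMSO; higher inhibition means more luminescence from relief of DAX-1 repression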
# hgDAF-12 ag – H. glycines DAF-12 receptor agonists, primary screen, cell-based, luminescence, HEK293, GAL4 fusion, UAS-luciferase | 370,000 tested, 1.8% active | activation, % at 6.8 µM | HEK293 GAL4-hgDAF12 UAS-luciferase reporter, agonist luminescence; normalized to butyrate control;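 active = activation above a cutoff set at the mean of all screened compounds plus 3 SD, cut at about 10% in these data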;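 note: 0% = DMSO wells and 100% = sodium butyrate wells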
# SMARCA2 act conf – SMARCA2 (BRM) function activators, confirmation, cell-based, luminescence, triplicate | activation, % at 9.1 µM | shares compounds with SMARCA2 activ | AID 652260, 2013 | 3,500 tested, 30% active | MG213 cells, MMTV-luciferase with dexamethasone, overnight; MG213 cells expressing E1A, Rb sequestered; DMSO wells 0%, reference activator 100%;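 active = activation above its plate's cutoff, the mean activation of tested wells plus 3 SD, cut at about 7.9% in these data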
# GAL4-VP16 Luc – GAL4-VP16 luciferase reporter activation, counter-screen for SMARCA2 (BRM) activator project, cell-based, pG5luc, luminescence, high throughput; shares compounds with SMARCA2 activ; HEK293 GAL4-VP16 pG5luc reporter; scaled: DMSO wells 0%, SAHA wells 100%; activation, % at 9.1 µM; 3,500 tested, 41% active; AID 686939, 2013;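 active = activation above the solvent-only control well mean plus 3 SD, averaged across control plates, cut at about 5.2% in these data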
# The depositor's hits bear a star; x = no result given.
SMILES,hcDAF12 agonist,SMARCA2 activ,ssDAF-12 act,DAX1 inh,hgDAF-12 ag,SMARCA2 act conf,GAL4-VP16 Luc
COc1ccc(-c2nn(-c3ccccc3)cc2/C=N/Nc2cccc(C(=O)O)c2)cc1,0,9.1*,-2,1,4,-3,2
COc1ccccc1CN1CCSCC1,2,9.8*,-1,0,3,-1,-1
COc1ccccc1CNc1ncnc2c1cnn2-c1ccccc1,-2,8.2*,-1,2,4,1,4
CCc1nnc2n1N=C(c1ccc(-c3cc(Cl)ccc3Cl)o1)CS2,-3,8.9*,-1,0,1,1,2
Cc1cc(N2CCCC2)nc2ccc(NC(=S)NCCCN3CCC(C)CC3)cc12,-1,12*,-1,1,0,19*,1
Cc1ccc(CNC(=O)CCS(=O)(=O)c2cc3c(cc2Br)CCN3C(=O)C2CC2)o1,0,0,-1,-1,3,x,x
COC(=O)c1cccc(NC(=O)/C=C/c2ccc3c(c2)OCO3)c1,2,8.2*,-2,3,6,-2,4
C=CCN=Cc1c(C)[nH]n(-c2ccccc2)c1=O,0,8.5*,0,1,7,1,6.2*
Cc1cc2c(nc1C)CCCN2Cc1ccccc1C(F)(F)F,1,0,-2,0,2,x,x
Cc1ccc(-c2cc(C(=O)Nc3c(C)n(C)n(-c4ccccc4)c3=O)[nH]n2)c(O)c1,-2,-3,-2,0,-1,x,x
c1ccc(CSc2ccc(-c3ccc4c(c3)OCO4)nn2)cc1,2,11*,-1,1,6,7.9*,5
Cc1ccc2nc(SCC(=O)c3ccc(O)cc3O)[nH]c2c1,5,8.6*,0,2,11*,6,10*
COc1ccc2nc(NC(=O)CSCc3c(C)noc3C)sc2c1,-1,0,0,1,3,x,x
CC(C)C1N=C2c3ccccc3N=C(SCC(=O)NCCc3ccc(S(N)(=O)=O)cc3)N2C1=O (stereo unspecified),0,9.4*,-1,-1,0,-2,-1
Cc1cc(Nc2ncc(Cl)cc2Cl)n(-c2ccccc2)n1,5,-1,0,-1,0,x,x
COC(=O)c1ccc2c(c1)C(C)(C)C(/C=C/c1ccc(O)cc1)=[N+]2C,-1,14*,-1,-3,-6,-16,-2
COc1cccc(C(=O)N[C@H](C(=O)N2CCC[C@H]2C(=O)NCCc2ccccc2Cl)c2ccccc2)c1,1,0,-2,-1,-2,x,x
C=CCn1c(-c2ccccc2)c[nH]c1=S,1,13*,-1,0,9,5,6.0*
C=C(C)CSc1nc2sc(C)c(C)c2c(=O)n1C,1,-3,-2,-1,0,x,x
Cc1ccc(C(=O)Nc2cc(Cl)ccc2OC(=O)c2ccc(C)cc2)cc1,5,8.0*,0,2,8,7,10*
CC1(C)CC(=O)CC2(C1)NCC(c1ccccc1)c1c2[nH]c2ccccc12 (stereo unspecified),-2,8.7*,-2,0,0,-2,1
N#CCCN1CCN(C2=NC(=O)/C(=C\c3cccs3)S2)CC1,-1,8.8*,-1,0,0,2,-1
Cc1ccc(-c2nn(-c3ccc(F)cc3)cc2C(=O)N2CCN(C3CCS(=O)(=O)C3)CC2)cc1 (stereo unspecified),0,9.5*,-1,1,2,4,2
CCN1CCN(c2ccc(S(=O)(=O)N3CCCCC3)cc2NC(=O)/C=C/c2ccc(OC)c(OC)c2)CC1,0,6,-1,2,-1,x,x
CN1CCCC1(C)C(=O)Nc1ccc(-n2cccc2)cc1 (stereo unspecified),1,8.2*,0,3,4,4,4
SMILES,hcDAF12 agonist,SMARCA2 activ,ssDAF-12 act,DAX1 inh,hgDAF-12 ag,SMARCA2 act conf,GAL4-VP16 Luc
CC(=O)Nc1ccc(NC(=O)Nc2cccc(Cl)c2)cc1,1,0,-1,0,4,x,x
C[C@H](CO)N1C[C@H](C)[C@H](CN(C)C(=O)C2CCCCC2)OCc2cnnn2CCCC1=O,-1,4,-1,1,2,x,x
COc1cccc(NC(=O)CCc2c(C)nn(-c3ccc(N4CCOCC4)nn3)c2C)c1,-1,11*,-1,0,2,2,3
Cc1cc(OCc2cn3cccnc3n2)ccc1Cl,1,8.4*,-1,1,4,8.5*,5.6*
COC1C(CO)OC(n2c3c(Cl)cccc3c3c4c(c5c6cccc(Cl)c6[nH]c5c32)C(=O)NC4=O)C(O)C1O (stereo unspecified),2,10*,0,-4,-4,23*,0
CCOc1ccc2c(c1)c1nc3ccccc3nc1n2C,5,6,0,0,4,x,x
Cc1ccccc1NC(=O)[C@@H]1CCCN1S(=O)(=O)c1cccc2cccnc12,-2,x,-1,x,-1,x,x
O=C(Cn1ncc(Cl)c(Cl)c1=O)c1ccc(Cl)cc1,0,20*,0,-1,-1,-15,2
CC1CCCC(C)N1C(=O)CSc1nnc(-c2ccco2)n1C (stereo unspecified),0,-2,-1,-1,-1,x,x
CC(=O)c1ccc(NC(=S)NCCc2ccc(S(N)(=O)=O)cc2)cc1,2,1,-2,0,4,x,x
CN(C)CCN1C(=O)c2cccc3cc([N+](=O)[O-])cc(c23)C1=O,6.5*,15*,0,-7,-5,11*,7.2*
COc1ccc(-c2cc(COc3ccccc3)on2)cc1,1,8.4*,0,1,9,4,7.2*
COc1cc(/C=C(\C#N)c2nc3ccccc3[nH]2)cc(OC)c1O,-2,8.2*,-1,0,5,5,5.7*
CCOC(=O)C1CCCN(Cc2nc3ccc([N+](=O)[O-])cc3c(=O)n2-c2ccc(OC)cc2OC)C1 (stereo unspecified),-1,7,-1,0,0,x,x
COc1ccccc1NC(=O)C(=O)/C=C(\O)c1ccccc1,4,10*,0,1,9,-1,0
